test system: HCC1937; test: relative cell viability, compound + erastin, vs DMSO (fraction of DMSO control); higher = less growth inhibition; settings: 72 h
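Note: viability read by CCK-8 kit in 96-well plates, part of a combination screen pairing lipid-metabolism-targeting compounds with erastin.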

| Compound | relative cell viability |
| --- | --- |
| CCCCCCCCCCC#CC#CCCCCCCCCC(=O)O [10,12-Tricosadiynoic acid] + CCOc1ccccc1-n1c(C(C)N2CCN(C(=O)COc3ccc(Cl)cc3)CC2)nc2ccccc2c1=O [erastin] | 0.648 |
| CC(=O)c1c(C)cc2cccc(O)c2c1O [Nepodin] + CCOc1ccccc1-n1c(C(C)N2CCN(C(=O)COc3ccc(Cl)cc3)CC2)nc2ccccc2c1=O [erastin] | 0.7 |
| Cc1c(C(=O)NN2CCCCC2)nn(-c2ccc(Cl)cc2Cl)c1-c1ccc(Cl)cc1 [Rimonabant] + CCOc1ccccc1-n1c(C(C)N2CCN(C(=O)COc3ccc(Cl)cc3)CC2)nc2ccccc2c1=O [erastin] | 0.581 |
| CC[C@H](C)C(=O)O[C@H]1C[C@H](O)C=C2C=C[C@H](C)[C@H](CC[C@@H](O)C[C@@H](O)CC(=O)O)[C@H]21 [Pravastatin sodium] + CCOc1ccccc1-n1c(C(C)N2CCN(C(=O)COc3ccc(Cl)cc3)CC2)nc2ccccc2c1=O [erastin] | 0.909 |
| Cc1nc(-c2nc(-c3ccc(OC(F)(F)F)cc3)no2)nn1Cc1cccc(N2CCC(S(C)(=O)=O)CC2)c1 + CCOc1ccccc1-n1c(C(C)N2CCN(C(=O)COc3ccc(Cl)cc3)CC2)nc2ccccc2c1=O [erastin] | 0.647 |
| CCN(CC)c1ccc(C=NNC(=O)c2ccncc2)c(O)c1 + CCOc1ccccc1-n1c(C(C)N2CCN(C(=O)COc3ccc(Cl)cc3)CC2)nc2ccccc2c1=O [erastin] | 0.254 |
| CC(C)(CCCCCC(O)CCCCCC(C)(C)C(=O)O)C(=O)O + CCOc1ccccc1-n1c(C(C)N2CCN(C(=O)COc3ccc(Cl)cc3)CC2)nc2ccccc2c1=O [erastin] | 0.421 |

From the supplement of paper PMC9492666
